Bioassay records deposited in PubChem BioAssay by National Center for Advancing Translational Sciences (NCATS).
Pf growth 96h: P. falciparum growth inhibition at 96 hours; AID 504834; P. falciparum luciferase reporter growth, 96 h; Potency, µM (titrated, usually from 28.7 µM), most hits filed as inhibitors; hit rate 6.9% among 320,000
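Plates of compound plus infected erythrocytes (2% hematocrit, 0.05% parasitemia final) incubate 96 hours, 37 C, 5% CO2. Detection reagent added; reduced luminescence from the parasites' luciferase reporter flags inhibition.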
CHX counter: affects cycloheximide protein synthesis inhibition readout, counter-screen. cell reporter, cycloheximide protein synthesis inhibition counterscreen. max response, %. hit rate 12% among 300,000. AID 2314; in the data active = max response mostly above about 13%, no sharp cut-off; inactive = mostly below about 14%; also: read at 38.3 µM for the half of the compounds with a filed dose
AMA1 RON2 block: inhibitors of Plasmodium falciparum AMA1-RON2 interaction. hit rate 0.2% among 360,000. Potency, µM (series often up to 58.2 µM), actives largely listed as inhibitors. AlphaScreen AMA1-biotinylated RON2 peptide binding; also: nearly all actives have a fitted effect of over 45% in size
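AMA1 (3D7) with his tag at 25 nM final met compounds first, then biotinylated RON2 peptide at 25 nM; detection used donor plus acceptor beads, 10 µg/mL apiece, read by AlphaScreen after 30 min at room temperature.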
SARS PLP yeast: SARS-CoV PLP inhibition in yeast | S. cerevisiae expressing SARS-CoV PLpro, growth rescue | Potency, µM (titrated, usually from 32.9 µM), usual class: activators | hit rate 0.19% among 330,000 | AID 485353; calls by dose curve; also: nearly all actives have a fitted effect of over 55% in size
Shiga toxin inh: blocks Shiga toxin action in Vero cells; Vero cells, Shiga toxin protein synthesis inhibition reporter; inhibition, % at 38.7 µM; hit rate 9.2% among 290,000; in the data active = inhibition mostly above about 28%, no sharp cut-off; inactive = mostly below about 43%
Pf growth 48h: P. falciparum growth inhibition at 48 hours (one generation). P. falciparum luciferase growth in erythrocytes, 48 h. hit rate 5.9% among 310,000. Potency, µM (highest dose often 28.7 µM), usual class: inhibitors
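Erythrocytes infected with P. falciparum carrying an integrated firefly luciferase reporter (2% hematocrit, 0.1% parasitemia final) were exposed to compounds in RPMI 1640 with 0.5% Albumax at 37 C, 5% CO2. Growth inhibition was scored as reduced luminescence.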
Large screens that a line does not name were inactive. Only some compounds are listed: those with a hit (about 19% of all), similar ones and a draw of the others. Unless noted, calls follow the shape of the dose curve; as a rule, active = well fitted curve in the direction sought with a large enough effect; inconclusive = small, poorly fitted or top-dose-only effect, or another doubt; inactive = no such curve, though single readings can be large; an effect the other way counts as inactive or inconclusive.

COc1ccc(-c2oc3c(c2C(=O)OCCCO)C(OCCO)CCC3)cc1 (stereo not drawn)	none (no result: Pf growth 96h, CHX counter, SARS PLP yeast, Shiga toxin inh, Pf growth 48h)
O=C(CSc1nc(-c2ccccc2)ns1)N1CCOCC1	CHX counter 39, Shiga toxin inh 91
CCN(CC)S(=O)(=O)c1cccc(C(=O)N[C@H](C(=O)Nc2nc3ccccc3s2)C(C)C)c1	Pf growth 96h inconclusive, CHX counter 17
COc1ccccc1/C=C/C(=O)NCC(=O)N/N=C/c1ccc(C)o1	none
COc1ccc2c(C(=O)CN3CCSCC3)c[nH]c2c1	CHX counter 32, Shiga toxin inh 40
COc1cc(C2C(C#N)=C(N)Oc3c2ccc2ccccc32)ccc1OCC(=O)Nc1cccc(C)c1 (stereo not drawn)	Pf growth 48h 12µM
CC(C)(C)c1ccc(C(=O)N2CCC2(C)C(=O)NS(=O)(=O)c2ccccc2Cl)cc1 (stereo not drawn)	none (no result: Pf growth 96h, CHX counter, SARS PLP yeast, Shiga toxin inh, Pf growth 48h)
COc1ccc(C2=Nn3c(nnc3-c3ccccc3O)SC2)cc1OC	none (no result: Pf growth 96h, AMA1 RON2 block, SARS PLP yeast, Pf growth 48h)
COc1ccc(C[C@H]2CN3C(=NC[C@H]3Cc3ccccc3)N2CCNC(=O)CCC2CCCCC2)cc1	Pf growth 96h 4.65µM, Pf growth 48h inconclusive
Cc1ccc2c(c1)COc1c3ccc(C(=O)N[C@@H](CO)C(C)C)cc3nn1-2	CHX counter 55.2, Shiga toxin inh 74.5
O=C(NCC1CCCO1)C(c1ccncc1)N(Cc1cccs1)C(=O)Cn1nnc(-c2ccc(F)cc2)n1 (stereo not drawn)	Pf growth 96h inconclusive
O=C(NNC(=O)c1cccc2ccccc12)c1ccc2c(c1)OCO2	CHX counter 24, Shiga toxin inh 50
COc1ccc(C(=O)NC(C)C2CC3CCC2C3)cc1 (stereo not drawn)	Pf growth 96h inconclusive, CHX counter 11
O=C(N/N=C/c1ccncc1)c1cccc(NC(=O)c2ccc(Cl)cc2)c1	Pf growth 96h inconclusive, Pf growth 48h 13µM
O=c1cc(-c2ccccc2)oc2cc(O)c(O)c(O)c12	SARS PLP yeast inconclusive (no result: Pf growth 96h, CHX counter, Shiga toxin inh, Pf growth 48h)
Cc1ccc(Sc2ncccc2COC(=O)NC(C)C)cc1	CHX counter 37, Shiga toxin inh 118
C[C@H](NC(=O)[C@@H]1CSC2c3ccccc3C(=O)N21)C(=O)NCc1c(F)cccc1Cl (stereo partly drawn)	Pf growth 96h 11.7µM, Pf growth 48h inconclusive
COc1ccc2c(c1)OC(C)(C)C(c1ccccc1)C2c1ccc(OCCN2CCCC2)cc1 (stereo not drawn)	Pf growth 96h 3µM, Pf growth 48h 1.7µM (no result: CHX counter, AMA1 RON2 block, SARS PLP yeast, Shiga toxin inh)
Cc1ccc(NS(=O)(=O)c2ccc(C(=O)NCc3cccnc3)cc2)cc1	Pf growth 96h inconclusive, CHX counter 55.0, SARS PLP yeast inconclusive, Shiga toxin inh 75.9
CC(=O)Nc1nc2ccccc2n1Cc1ccc(Cl)cc1	Pf growth 96h inconclusive, Pf growth 48h 2.9µM
O=C(Nc1ccc(F)cc1)c1ccc(NC(=O)C2CCCO2)cc1 (stereo not drawn)	Pf growth 96h 1.9µM, CHX counter 21, Shiga toxin inh 73
Fc1ccc(/C=N/NC(=S)Nc2ccc(Cl)cc2)cc1F	CHX counter 22
CCCc1cc(=O)[nH]c(Nc2ccc3c(c2)OCCO3)n1	Pf growth 96h inconclusive, CHX counter 36, Shiga toxin inh 42
Nc1nc(NCCOCCO)nc(NC2CCCCC2)c1[N+](=O)[O-]	Pf growth 96h 12µM, Pf growth 48h inconclusive
Cc1c(C(=O)NC2CCOC2)oc2c(F)cccc12 (stereo not drawn)	Pf growth 96h inconclusive, CHX counter 71, Shiga toxin inh 114
COc1ccc(CN2[C@@H](CC(C)=O)c3cc(C(F)(F)F)ccc3S2(=O)=O)cc1	none (no result: Pf growth 96h, CHX counter, SARS PLP yeast, Shiga toxin inh, Pf growth 48h)
CC(C)OCCCNC(=O)c1ccc(Br)cc1	CHX counter 44
COc1cc(/C=N/Nc2nn3cnnc3c3ccccc23)ccc1O	Pf growth 96h inconclusive, Pf growth 48h inconclusive
CCOc1ccc(NC(=O)c2cc(OC)nc3ccccc23)cc1	none
CCC1(c2ccc(F)cc2)NC(=O)N(CC(=O)N(C)C2CCS(=O)(=O)C2)C1=O (stereo not drawn)	none (no result: CHX counter, Shiga toxin inh)
CCC(C)C(NS(=O)(=O)c1ccc(C)cc1)C(=O)N1CCOCCOCCOCC1 (stereo not drawn)	none
CCCCC(=O)NC1(C(F)(F)F)C(=O)N(CC(C)C)C2=C1C(=O)CC(C)(C)C2 (stereo not drawn)	Shiga toxin inh 43.7
CC(=O)c1ccc(NC(=O)C(C)Sc2nnc(C3CC3)n2C2CC2)cc1 (stereo not drawn)	Pf growth 96h inconclusive, Pf growth 48h inconclusive (no result: CHX counter, Shiga toxin inh)
Cc1nc(-c2ccc(Cl)cc2)sc1C1(C)CC(c2cccc(Cl)c2)=NO1 (stereo not drawn)	CHX counter 17.5, Shiga toxin inh 32.4
COc1ccccc1CCNC1CCC(C(C)(C)C)CC1 (stereo not drawn)	Pf growth 96h 2.6µM, Pf growth 48h 2.3µM
CCOc1ccc(NC(=O)CN2CCN(CC(=O)Nc3ccccc3OC)CC2)cc1	none
O=C(Nc1ccc(Oc2cccnc2)cc1)C1CCN(Cc2ccccc2F)CC1	Pf growth 96h 5.9µM, Pf growth 48h inconclusive
CC(=O)Nc1ccc(CN(C)c2c(C)nc3ccc(C(=O)N4CCN(C(=O)c5ccco5)CC4)cn23)cc1	none (no result: Pf growth 96h, CHX counter, SARS PLP yeast, Shiga toxin inh, Pf growth 48h)
CC(=O)Nc1nc(-c2ccccc2)nc(C)c1C(C)=O	Pf growth 96h 1.85µM
O=C1C(Sc2ccccc2)=C[C@@]2(O)CC[C@@H](O)[C@]1(Sc1ccccc1)[C@H]2O	none (no result: Pf growth 96h, CHX counter, SARS PLP yeast, Shiga toxin inh, Pf growth 48h)
O=C(O)CCn1c(=O)oc2cc(S(=O)(=O)N3CCCC3)ccc21	none (no result: Pf growth 96h, CHX counter, Shiga toxin inh, Pf growth 48h)
CN(C)c1cccc(C(=O)NC2CCCCCC2)c1	CHX counter 39.5, Shiga toxin inh 43.4 (no result: Pf growth 96h)
O=C(/C=C/c1ccc2ccccc2n1)N1CCN(S(=O)(=O)c2ccc(F)cc2)CC1	Pf growth 96h 10µM, Pf growth 48h inconclusive
CCn1cc(C(=O)NC2CCc3ccccc32)c(=O)c2ccc(C)nc21 (stereo not drawn)	none (no result: Pf growth 96h, AMA1 RON2 block)
O=C(Nc1cccc(NC(=O)c2c(F)cccc2F)n1)c1c(F)cccc1F	none (no result: Pf growth 48h)
CC(C)c1ccccc1OCCCCCNCCO	Pf growth 96h 4.15µM, Pf growth 48h 4.15µM
CCOC(=O)CN1CCC(C2(c3cc4ccccc4[nH]3)OCCO2)CC1	none (no result: Pf growth 96h, CHX counter, SARS PLP yeast, Shiga toxin inh, Pf growth 48h)
CC(=O)c1cccc(NC(=S)NC(=O)c2cncc(Br)c2)c1	CHX counter 20 (no result: SARS PLP yeast)
CCOc1ccc(CCNC(=O)c2cccc(C#N)c2)cc1OCC	Pf growth 96h inconclusive, Pf growth 48h 10.4µM
CCSC1=NCCN1C(=O)C(C)(C)Oc1ccc(Cl)cc1	Pf growth 48h inconclusive
CCCCn1c(CN(Cc2ccccc2)Cc2ccccc2)nc2c1c(=O)n(C)c(=O)n2C	none (no result: Pf growth 96h, CHX counter, SARS PLP yeast, Shiga toxin inh, Pf growth 48h)
CC(NC(=S)NC1CCCCC1)c1ccc(C(C)(C)C)cc1 (stereo not drawn)	Pf growth 48h 5.9µM
Cn1c(CN2CCN(c3ccc(Cl)cc3)CC2)nc2ccccc21	Pf growth 96h inconclusive, SARS PLP yeast 8.9µM
CCCOC1CCCN(C(=O)CCc2nnc(-c3ccc4c(c3)OCO4)o2)C1 (stereo not drawn)	Pf growth 96h 13µM, CHX counter 46, Shiga toxin inh 117
COC(=O)C1CN(Cc2ccccc2)C(=O)C1=O (stereo not drawn)	none (no result: Pf growth 96h, CHX counter, SARS PLP yeast, Shiga toxin inh, Pf growth 48h)
COC(=O)[C@@H]1C[C@H]2CC[C@H](O)C[C@H]2N1Cc1ccc(C(F)(F)F)cc1	Pf growth 96h inconclusive, Pf growth 48h inconclusive
O=C(CCC(=O)Nc1ccc(F)cc1)N/N=C/c1ccccc1	Pf growth 96h 1.5µM
